IMPase cell inh – membrane-permeable compound that blocks inositol monophosphatase. P97697. 120,000 tested, under 10 active. CHO-M1 cells, IP1 accumulation, HTRF TR-FRET ratio. inhibition (IP1 accumulation), % at 46.1 µM; active = well fitted curve in the direction sought with a large enough effect in the signal ratio, not every such curve was filed as active; inconclusive = small, poorly fitted or top-dose-only effect, or a change in a side signal; inactive = no such curve, though single readings can be large or run the other way; the % refers to the signal ratio;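 note: cells stimulated with carbachol in lithium chloride buffer; plate controls were DMSO basal wells for no effect and reference inhibitor wells for full effect; higher means more IMPase inhibition seen as more IP1 and lower FRET ratio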
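Cellular IMPase inhibition is scored as a rise in cytosolic IP1, detected by competitive TR-FRET between d2-labelled IP1 and a europium anti-IP1 antibody. M1-expressing CHO cells were stimulated with carbachol for 30 min at 37C, with lithium (50 mM LiCl) present in the buffer.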
HPGD block – inhibitors of human 15-hydroxyprostaglandin dehydrogenase (HPGD) | P15428 | purified HPGD, NADH fluorescence kinetic, PGE2 substrate | Potency, µM, inactives show at the highest dose activity change, negative = inhibition, most hits filed as inhibitors | 4.3% of 150,000 active | AID 894; note: potency is the fitted concentration of half-maximal effect
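20 nM HPGD preincubated 15 min at room temperature with compound in 50 mM Tris-HCl pH 8, 0.01% Tween 20. Started with 1 mM NAD+ and 30 uM prostaglandin E2; NADH fluorescence (360/450 nm) read 5 times over 30-s intervals, last minus first.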
ALDH1A1 inh – blocks purified human ALDH1A1 activity; Potency, µM (top dose mostly 75.3 µM), without a hit: at the highest dose activity, negative = inhibition, most hits filed as inhibitors; 7.3% of 220,000 active; Purified ALDH1A1, NADH fluorescence, propionaldehyde substrate;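 note: potency is the fitted concentration of half-maximal effect; plate controls were no enzyme wells and a reference inhibitor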
Target sequence (P00352 whole entry, looked up): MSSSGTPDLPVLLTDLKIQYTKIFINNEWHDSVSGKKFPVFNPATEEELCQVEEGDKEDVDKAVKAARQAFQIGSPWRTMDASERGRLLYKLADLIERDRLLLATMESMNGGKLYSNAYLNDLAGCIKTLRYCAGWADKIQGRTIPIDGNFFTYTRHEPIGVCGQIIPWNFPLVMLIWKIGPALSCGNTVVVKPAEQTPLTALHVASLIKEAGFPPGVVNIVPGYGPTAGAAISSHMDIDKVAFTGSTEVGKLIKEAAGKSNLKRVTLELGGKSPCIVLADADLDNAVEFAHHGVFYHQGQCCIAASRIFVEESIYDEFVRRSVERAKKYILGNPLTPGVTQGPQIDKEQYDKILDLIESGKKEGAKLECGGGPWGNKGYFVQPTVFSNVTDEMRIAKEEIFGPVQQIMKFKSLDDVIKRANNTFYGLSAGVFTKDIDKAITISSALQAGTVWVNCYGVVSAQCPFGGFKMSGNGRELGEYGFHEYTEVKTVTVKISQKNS
Active calls of the source: *; ? = inconclusive; / = no result given; ! = not active in a repeat; [ ] = another dose, or the depositor's remark. A selection: hits, their analogues and other compounds. The true share with any hit is near 9%. Unless noted, calls come from the whole dose curve; as a rule, active = well fitted inhibition curve with a large enough effect (not every such curve was filed as active); inconclusive = small, poorly fitted or top-dose-only effect, or another doubt; inactive = no such curve, though single readings can be large or run the other way. Unless noted, % is set by controls: 0 for no effect and ±100 for the full control effect.

SMILES	IMPase cell inh	HPGD block	ALDH1A1 inh
CN[C@@H]1C[C@H](c2ccc(Cl)c(Cl)c2)c2ccccc21	12	-9%	0%
CCN(CC)c1ccc(C=C2C(=O)N(C)C(=S)N(C)C2=O)o1	/	-13%	-14%
C[As+](C)(c1ccc(Br)c([N+](=O)[O-])c1)c1ccc(Br)c([N+](=O)[O-])c1.O=[N+]([O-])O	/	-2%	32%[13.5 µM]
COc1cc(CN2C(=O)NC(=O)C3(Cc4cc(C)ccc4N(C)C3)C2=O)cc(OC)c1 (stereo not given)	5	-18%	?
COc1ccc(NC(=O)N2CCCC3(CCN(C(=O)Oc4ccccc4)CC3)C2)cc1	/	-2%	?
O=C1NC(=O)N(c2ccccc2F)C(=O)/C1=C/c1ccc(Sc2nc3ccccc3[nH]2)o1	/	3.5µM*	10µM*
O=C(/C=C/c1ccccc1)NC(NC(=S)Nc1cccc2cccnc12)C(Cl)(Cl)Cl (stereo not given)	/	?	3%
C1CCc2nnnn2CC1	1[20.6 µM]	-7%	-7%
Cc1cc(Cl)ccc1N=Cc1c(O)n(C)c(=O)n(C)c1=O	12	?	?
O=C1NC(=O)N(c2ccccc2)C(=O)/C1=C/c1ccc(Sc2ccccc2)o1	-6	-18%	0%
Cc1ccc(NC(=O)COC(=O)/C=C/c2ccco2)cc1S(=O)(=O)N(C)C	9	-5%	?
OC1/C(=C/c2ccc(F)cc2)N2CCC1CC2 (stereo not given)	/	6%	4%
CN1C(=O)C(=Cc2ccc(SC3CCCCC3)o2)C(=O)N(C)C1=O	/	/	14µM*
O=C(CN1CCOCC1)c1cccc2ccccc12	-1	-9%	13µM*
c1cc2cc(c1)C[n+]1ccc(c3ccccc31)NCc1ccc(cc1)CNc1cc[n+](c3ccccc13)C2	9	-21%	?
COc1ccc(OC)c(N2C(=O)NC(=O)C3(Cc4cc(C)ccc4N(C)C3)C2=O)c1 (stereo not given)	-11	-11%	?
CCCN1CCO[C@@H]2c3cc(O)ccc3OC[C@@H]21	-4	?	?
S=C(S)N1CCCC1	-4	10µM*	0.79µM*
C[C@H]1O[C@H]1P(=O)(O)O	/	-17%	-8%
Cc1c(C(=O)N2CCC3(CC2)OCCO3)oc2ccc(S(=O)(=O)N3CCOCC3)cc12	5	-9%	?
COP(=O)(OC)[C@@H](O)C(Cl)(Cl)Cl	5[20.6 µM]	-10%	7%[20.9 µM]
Brc1c(Br)c(Br)c2n[nH]nc2c1Br	-4	?	?
FC(Cl)(Cl)Cl	/	-4%	8%
C=C1[C@@H](C)[C@H]2[C@H](Cc3ccccc3)NC(=O)[C@]23[C@H](OC(C)=O)/C=C/[C@](C)(O)C(=O)[C@@H](C)C/C=C/[C@H]3[C@@H]1O	/	/	4%
O=C1NC(=O)N(Cc2ccc(F)cc2)C(=O)/C1=C\c1ccc(N2CCCC2)cc1	/	/	0.25µM*
SMILES	IMPase cell inh	HPGD block	ALDH1A1 inh
Cc1ccc2c(c1)CC1(CN2C)C(=O)NC(=O)N(c2cc(C)ccc2C)C1=O (stereo not given)	?	-16%	1.8µM*
COc1ccc(NC(=O)N2CCC3(CC2)CCN(C(=O)Oc2ccccc2)CC3)cc1	/	-13%	10µM*
Oc1cc2c(cc1O)[C@H]1c3ccccc3CN[C@H]1CC2	-1	8.9µM*	?
CN1C(=O)C(=Cc2ccc(N3CCCCCC3)cc2)C(=O)N(C)C1=O	/	/	0.11µM*
Cc1c(C=C2C(=O)N(C)C(=O)N(C)C2=O)c(=O)n(-c2ccccc2)n1C	/	5%	3%
O=C1NC(=O)N(c2ccc3c(c2)OCO3)C(=O)/C1=C/c1ccc(N2CCCCC2)o1	5	-12%	-11%
CSC(=S)NCc1c[nH]c2ccccc12	/	-15%	-3%
CC(=O)N1CCN(c2ccc(OCC3CO[C@@](Cn4ccnc4)(c4ccc(Cl)cc4Cl)O3)cc2)CC1 (stereo not given in full)	/	-2%	0%
O=C1N[C@@]2(CN3CCC2CC3)C(=O)N1CN(Cc1ccccc1)c1ccccc1	/	-12%	15%[13.5 µM]
CCCCN1C(=O)NC(=O)C2(Cc3cc(C)ccc3N(C)C2)C1=O (stereo not given)	-11	-10%	10µM*
COc1ccc(N2C(=O)NC(=O)/C(=C/c3ccc(N4CCOCC4)cc3)C2=O)cc1	/	/	10µM*
COc1ccc2c(c1)CC1(CN2C)C(=O)NC(=O)N(CCc2ccccc2)C1=O (stereo not given)	-3	-2%	?
CC(=O)OC[C@]12C[C@H](OC(=O)CC(C)C)C(C)=C[C@H]1O[C@H]1[C@H](O)[C@@H](OC(C)=O)[C@@]2(C)[C@]12CO2	/	-1%	-10%
O=C(O)[C@H]1CCN1	1	/	/
Cc1cc(N2C(=O)C3CCCN3C2c2cccc(Cl)c2)no1 (stereo not given)	4	-13%	-7%
Cc1cccc(N2C(=O)NC(=O)/C(=C/c3ccc(N4CCOCC4)cc3)C2=O)c1	/	/	11µM*
CCCCCCC(C)(C)c1ccc([C@@H]2C[C@H](O)CC[C@@H]2CCCO)c(O)c1	-3	-17%	?
CN(C)C=C1C(=O)N(C2CCCCC2)C(=O)N(C2CCCCC2)C1=O	5	-8%	-13%
CCn1cc(C(=O)N2CCOCC2)c2ccccc21	/	/	8%
COc1ccc2c(c1)[C@]13CCCC[C@@H]1[C@H](C2)N(C)CC3	11	/	/
CN1C(=O)C(=Cc2ccc(N3CCCCC3)o2)C(=O)N(C)C1=S	-2	-23%	14µM*
Cc1cc(N2C(=O)C3CCCN3C2c2sccc2C)no1 (stereo not given)	-2	/	1.6µM*
Oc1cc2c(cc1O)[C@H]1c3ccccc3CN[C@@H]1CC2	6	/	/
C[C@H](N[C@@H](C)CCc1ccccc1)[C@H](O)c1ccc(O)cc1	7	/	/
Cc1ccc(N2C(=O)NC(=O)/C(=C\c3ccc(N4CCOCC4)cc3)C2=O)cc1	/	35µM*	11µM*
SMILES	IMPase cell inh	HPGD block	ALDH1A1 inh
N#Cc1cccc(NC(=O)N2CC[C@@]3(CCCN(C(=O)Oc4ccccc4)C3)C2)c1	/	-5%	-16%
O=C(O)[C@@H]1C[C@H]2C[C@@H](CP(=O)(O)O)CC[C@H]2CN1	-3	1%	0%
Cc1c(C(=O)c2ccc3ccccc3c2)c2cccc3c2n1[C@H](CN1CCOCC1)CO3	3	4%	-14%
Cc1c(C(=O)NCCC2=CCCCC2)oc2ccc(S(=O)(=O)N3CCC4(CC3)OCCO4)cc12	10	-18%	22µM*
[O]=[Cr](=[O])([OH])[O][Cr](=[O])(=[O])[OH]	/	-8%	-10%
ClCCl	/	-7%	?
O=C1NC(=O)N(c2ccc(F)cc2)C(=O)/C1=C/c1ccc(N2CCOCC2)cc1	/	/	4µM*
COc1cccc(N2C(=O)NC(=O)C3(Cc4cc(C)ccc4N(C)C3)C2=O)c1 (stereo not given)	-6	-22%	20µM*
Cc1cccc(N2C(=O)NC(=O)/C(=C/c3ccc(-c4ccc(C(=O)O)c(Cl)c4)o3)C2=O)c1	/	/	4%
Oc1ccc2c3c1O[C@H]1c4c(c5ccccc5n4Cc4ccccc4)C[C@@]4(O)C(C2)N(CC2CC2)CC[C@]314	/	/	5%
O=C1NC(=O)N(c2cccc(Cl)c2)C(=O)/C1=C\c1ccc(Sc2nc3ccccc3[nH]2)o1	-20	7.9µM*	22µM*
Cc1c(C(=O)c2cccc3ccccc23)c2cccc3c2n1[C@H](CN1CCOCC1)CO3	4	-23%	11µM*!

Screens deposited in PubChem BioAssay by National Center for Advancing Translational Sciences (NCATS).
